# Among all 360,000 compounds or so, about 3,800 (1.1%) were called active.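 How the source made its calls: active means compounds causing at least 50% loss of cell viability in the single-dose screen, relative to plate controls; inactive means the rest.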 The list comes from a sample in which actives are over-represented; it also holds similar structures and randomly drawn compounds.
# Test: viability loss with TRAIL in NB7+C8 cells, primary screen, TRAIL sensitizer project, cell-based, ATPlite luminescence (AID 624354)
# Conditions: at 10 µM, hits give high values
row,Structure (SMILES),"inhibition (viability loss, TRAIL sensitization)"
1,CCCNC(=O)c1cc(C2CCCCN2C(=O)OC)on1 (stereo unspecified),-21.1% (inactive)
2,NC(=O)c1ccc(N2CCOCC2)nc1,-4.39% (inactive)
3,C/C(=N\NC(=O)c1ccc(C)cc1)C1C(=O)c2ccccc2C1=O,8.6% (inactive)
4,Cn1c(NC(=O)c2ccccc2)nc2ccccc21,49.5% (active)
5,Cc1ccc(S(=O)(=O)N(CC(=O)Nc2cccc([N+](=O)[O-])c2)Cc2ccc(Cl)cc2)cc1,4.71% (inactive)
6,CCc1ccc(S(=O)(=O)Nc2ccc(C)c(NS(C)(=O)=O)c2)cc1,-5.21% (inactive)
7,O=C(Nc1c(Br)cc2c(c1Br)Cc1ccccc1-2)C(F)(F)F,2.23% (inactive)
8,CN1CCN(CCCNC(=O)c2ccc(/C=C3\Oc4ccccc4N(Cc4ccc(Cl)cc4)C3=O)cc2)CC1,70.5% (active)
9,O=C(CN1CCCC1)Nc1sc2c(c1C(=O)Nc1ccccc1)CCCC2,20.1% (inactive)
10,Cc1cnc(NC(=O)Cn2cnc3c2c(=O)n(C)c(=O)n3C)s1,-2.16% (inactive)
11,CSc1nnc(NC(=O)c2nc(S(=O)(=O)Cc3ccc(C)cc3)ncc2Cl)s1,66.5% (active)
12,Brc1ccc(C2CC(c3ccccc3)=Nc3ccccc3N2)cc1 (stereo unspecified),24.3% (inactive)
13,O=C(COC(=O)/C=C/c1ccc(OC(F)F)cc1)NC1CCCCC1,-8.42% (inactive)
14,Cc1nn(-c2ccccc2)nc1C(=O)OCC(=O)N1CCCCC1C (stereo unspecified),10.3% (inactive)
15,Cn1c(=NC(=O)c2cnccn2)sc2ccccc21,61.8% (active)
16,CCOC(=O)c1c(C)[nH]c2c1-c1ccccc1C(=O)C2=O,94% (active)
17,COc1ccc(C(=O)Nc2ccc(-n3nncc3C(C)(C)C)cc2)cc1,-20.3% (inactive)
18,COc1ccc(CCNCC(O)Cn2ccc3ccccc32)cc1OC (stereo unspecified),-3.08% (inactive)
19,O=C(O)c1c(NC(=O)N2CCCC2)sc2c1CCCC2,1.53% (inactive)
20,CCOc1cc(/C=C(/C#N)c2ccc(Cl)cc2)cc(Cl)c1OCC(=O)O,11.5% (inactive)
21,O=C(NCCc1ccccc1Cl)C1CCC(=O)N(CCCc2ccccc2)C1 (stereo unspecified),6.8% (inactive)
22,Cc1ccccc1OCC(=O)NCC(=O)OCC(=O)c1ccc2ccccc2c1,-20.2% (inactive)
23,COc1ccc(Oc2c(Cl)cnn(-c3ccccc3)c2=O)cc1,89.7% (active)

row,Structure (SMILES),"inhibition (viability loss, TRAIL sensitization)"
1,Cc1ccc(C(=O)Nc2ccc(C)c(S(=O)(=O)N(C)C)c2)s1,61.7% (active)
2,COc1ccc(C(=O)NC(C)Cn2nc(C)cc2C)cc1OC1CCN(C(C)=O)CC1 (stereo unspecified),8.29% (inactive)
3,CC(=O)Nc1cccc(C(=O)OCC(=O)c2ccc3c(c2)OCO3)c1,61.4% (active)
4,O=C(O)Cc1ccc(NCc2ccccc2Cl)cc1,8.54% (inactive)
5,C[C@@H]1CN([C@@H](C)CO)C(=O)c2cc(NS(C)(=O)=O)ccc2O[C@@H](C)CCCCO[C@H]1CN(C)C(=O)Nc1ccc2c(c1)OCO2,-14.6% (inactive)
6,COc1ccc(/C=N/N=C/c2c[nH]c(=O)c(C#N)c2Nc2ccccc2)cc1,19.4% (inactive)
7,CCC(=O)N(Cc1cc2ccccc2[nH]c1=O)c1ccc(OC)cc1,-1.03% (inactive)
8,COC(=O)c1ccc(COC(=O)c2cnc(Cl)c(Cl)c2)cc1,1.15% (inactive)
9,Cc1ccc2nc(-c3ccncc3)cc(C(=O)Nc3ccncc3)c2c1,54% (active)
10,C[C@H](NC(=O)C1CC(=O)N(c2ccc3c(c2)OCCO3)C1)C(=O)N1CCC(C(=O)O)CC1 (stereo partly specified),-9.83% (inactive)
11,Cc1nc2cc(NC(=O)Nc3cccc(F)c3)ccc2n1C,63.6% (active)
12,CCCNc1c(N)c(=O)c1=O,-1.54% (inactive)
13,COC(=O)C1=C[C@@H](C(=O)OC)[C@@H]2C3=C(C(=O)[C@]2(C)NC(=O)c2ccccc2)[C@H](C)n2c(=O)n(C)c(=O)n2[C@@H]3C1,-3.47% (inactive)
14,CCN(CC(=O)Nc1c(F)cccc1F)C(=O)C1CCC1,-2.6% (inactive)
15,Cc1sc2ncnc(N3CCC(C(=O)Nc4ccc(F)cc4Cl)CC3)c2c1C,13.1% (inactive)
16,N#Cc1c(-c2cccs2)nc(SCC(=O)c2ccc(Br)cc2)[nH]c1=O,-12.9% (inactive)
17,CCOc1ccc(/C=N\NC(=O)c2c(C)nc3cc(C)ccn23)cc1,7.46% (inactive)
18,COc1cccc(NC(=O)COC(=O)c2ccc3ccccc3n2)c1,-11.3% (inactive)
19,COc1cccc(-c2sc3ccc(OC)cc3c2-c2ccc(OCCN3CCCCC3)cc2)c1,12.9% (inactive)
20,OC(CNCc1ccc(Cl)c(Cl)c1)c1ccccc1 (stereo unspecified),1.28% (inactive)
21,CCC(=O)Nc1ccc(S(=O)(=O)Nc2c(NC)c3ccccc3oc2=O)cc1,1.26% (inactive)
22,COc1ccc(N(C(=O)c2ccc(C)cc2)S(=O)(=O)c2cccs2)cc1,-2.28% (inactive)
23,CCC(=O)Nc1nnc(S(=O)(=O)N2CCCc3ccccc32)s1,18.7% (inactive)

row,Structure (SMILES),"inhibition (viability loss, TRAIL sensitization)"
1,COc1cccc(C(=O)NNC(=O)/C=C/c2ccccc2)c1,-32% (inactive)
2,CSCc1ccc(C(=O)Nc2cc(C)cc(C)c2)cc1,66.6% (active)
3,CCOc1ccc(C(C)=O)cc1COC(=O)CNC(=O)c1cccs1,-4.84% (inactive)
4,Cc1nc2ccccc2n1C(=O)N1CCOCC1,-8.36% (inactive)
5,CC(C)(C)OC(=O)C[C@@H]1C/C=C\C[C@@H](CC(=O)N[C@H](CO)Cc2ccccc2)C(=O)NC[C@@H](c2ccccc2)OC1=O,3.83% (inactive)
6,Cc1ccc(S(=O)(=O)N(C)CC(=O)N2CCc3ccccc32)cc1,-3.97% (inactive)
7,Cn1c(=O)[nH]c(=O)c2c1[nH]c(=S)n2Cc1ccccc1,7.43% (inactive)
8,CCCCc1nc(NCCN)c(C#N)c2c1CSC(C)(C)C2,57.7% (active)
9,CC(=O)Nc1ccc(C(=O)N(C2=NC(C)CS2)c2ccc(Cl)cc2)cc1 (stereo unspecified),0.911% (inactive)
10,C=CCCC(=O)N1C[C@H]2CON(C)[C@H]2C[C@H]1c1cccc(Nc2ccccc2)c1,-0.674% (inactive)
11,COc1ccc2oc(N)nc2c1,4.55% (inactive)
12,COC(=O)c1ccc(OC(=O)c2cnccn2)cc1,6.75% (inactive)
13,Cc1cc(C)nc(NC(=O)/C=C/c2ccc(Cl)cc2)n1,2.95% (inactive)
14,CN1OC[C@@H]2CN(C(=O)c3ccc(-c4ccccc4)cc3)[C@H](c3ccc(-c4cccc(F)c4)cc3)C[C@@H]21,-16.6% (inactive)
15,COCOc1cccc(CN2CCC(C)(Oc3ccc(SC)cc3)C2)c1 (stereo unspecified),10.9% (inactive)
16,O=C(NNC(=O)c1ccccc1O)c1ccccc1O,59.8% (active)
17,CC1(C)CC(=O)C=C(NC2CC(C)(C)NC(C)(C)C2)C1,-7.42% (inactive)
18,Cc1ccc(CS(=O)(=O)c2ncc(Cl)c(C(=O)Nc3nnc(C)s3)n2)cc1,96.7% (active)
19,Nc1nc2ncccn2c1-c1ccccc1,-21.7% (inactive)
20,CC(=O)N(Cc1cc(=O)[nH]c2ccccc12)c1ccc(C)cc1C,1.98% (inactive)
21,O=C(Nc1nc2ccc([N+](=O)[O-])cc2s1)c1ccncc1,53.2% (active)
22,CNc1nc(SC)nc(N(C#N)CC(=O)OC)n1,-0.928% (inactive)
23,CN1CCC(OC(=O)COc2ccc(Cl)cc2Cl)CC1,-7.75% (inactive)

row,Structure (SMILES),"inhibition (viability loss, TRAIL sensitization)"
1,Cc1ccc(C)c(NC(=O)CSc2nc3c(oc4ccccc43)c(=O)n2-c2ccccc2)c1,-5.26% (inactive)
2,Cc1ccc(N2C(=O)C3C(c4ccccc4)(C2=O)C3(c2ccccc2)c2ccccc2)cc1 (stereo unspecified),11.6% (inactive)
3,CCOc1ccc(NC(=O)C2CCCN(C(=O)Nc3ccccc3)C2)cc1 (stereo unspecified),-15.9% (inactive)
4,CCOc1ccccc1/C=N/Nc1nc2ccccc2o1,-8.7% (inactive)
5,CN(Cc1cccs1)C(=O)CN1C(=O)c2ccccc2S1(=O)=O,-16.6% (inactive)
6,Cc1cc(C)n2nc(C(=O)OC(C)C(=O)c3cc(C)c(C)cc3C)nc2n1 (stereo unspecified),-12.9% (inactive)
7,Cc1ccc(NNC(=O)C2CCC2)cc1C,-7.51% (inactive)
8,O=C(NC1CCCCC1)C(c1cc2ccccc2o1)n1c(=O)c(-c2ccco2)nc2ccccc21 (stereo unspecified),1.96% (inactive)
9,Cc1cc(C)cc(NC(=O)NCc2ccccn2)c1,7.88% (inactive)
10,Cc1[nH]n(-c2ccccc2)c(=O)c1/C=N/NC(=O)c1ccoc1C,53.8% (active)
11,COc1ccc(C2=Nc3ccccc3NC(=O)C2N(C(=O)c2cc3ccccc3[nH]2)c2ccccc2)cc1 (stereo unspecified),-7.09% (inactive)
12,CCOc1ccc(/C=C(/NC(=O)c2ccccc2)C(=O)NCCC(=O)O)cc1,-4.31% (inactive)
13,C=CCc1c(C)nc2cc(-c3ccccc3)[nH]n2c1=O,30.8% (inactive)
14,C=CCn1c(C)cc(C2=NNC(=NCC)SC2)c1C,92.8% (active)
15,COc1cc2c(cc1OC)CN(C(=O)c1cc(S(=O)(=O)N3CCCCC3)ccc1Cl)CC2,1.71% (inactive)
16,Cc1ccc(-c2cc(C(=O)NCc3cn(C)nc3C)c3cc(Br)ccc3n2)cc1,12.3% (inactive)
17,CCOC(=O)C1=C(C)NC(C)=C(C(=O)OCC)C1C1=COCCO1,-19.1% (inactive)
18,Cc1cccc(N(Cc2ccccc2)C(=O)c2cc(S(=O)(=O)N3CCOCC3)ccc2F)c1,19.9% (inactive)
19,O=C(N/N=C/C=C/c1ccco1)c1cccs1,-0.972% (inactive)
20,COc1cccc(-c2cc3nc(NCCOc4ccccc4Cl)n(C)c(=O)c3s2)c1,-1.03% (inactive)
21,O=c1c(-c2ccc(Cl)cc2)[n+]([O-])c2ccccc2n1OCc1nc2ccccc2[nH]1,-24.1% (inactive)
22,COCCN(C(=O)c1ccco1)c1nnc(-c2ccc(OC)cc2)s1,15.7% (inactive)

# Reference: PubChem BioAssay AID624354 (Sanford-Burnham Center for Chemical Genomics, 2012)
